Assay results: PubChem BioAssay (NCATS)
Inconclusive results are not listed. Active and inactive are the calls of the source. Calls come from the whole dose curve; as a rule, active = well fitted curve in the direction sought with a large enough effect; inconclusive = small, poorly fitted or top-dose-only effect, or another doubt; inactive = no such curve, though single readings can be large; an effect the other way counts as inactive or inconclusive. *1 amine or outer side, *2 acyl side, *3 side chain or, on linkers, in order; H or OH if unused. Where a SMILES comes first, the peptide text is derived from it. Bridges are numbered along the chain shown (N, C = ends). [ ]: non-standard residue; d: D form. The star is where a group is joined. ξ: configuration not given here. ξhTyr(3S-OH,4S-OH,3'-OSO3H) = NC(C(=O)O)[C@H](O)[C@@H](O)c1ccc(O)c(OS(=O)(=O)O)c1; X9 = CCC(C)(N*)C(=O)C1CC[C@@H](C(=O)N[C@@H](Cc2ccccc2)C(=O)NCC(=O)O)N1; Orn(4R-OH,5R-OH) = O=C([C@H](C[C@@H](O)[C@@H](O)N[*:3])N[*:1])[*:2]; X2 = CCCCCOc1ccc(-c2cc(-c3ccc(C(=O)*)cc3)no2)cc1; X3 = C[C@H]1CN([*:1])C(C(=O)[*:2])[C@H]1O; ξGln(3R-OH) = NC(=O)C[C@@H](O)C(N)C(=O)O; X8 = O=C([C@@H]1CC(O)CN1[*:1])[*:2]; ξPro(4R-OH) = O=C(O)C1C[C@@H](O)CN1; aIle = CC[C@@H](C)[C@H](N)C(=O)O; ξThr(3R) = C[C@@H](O)C(N)C(=O)O; Thr(3ξ) = CC(O)[C@H](N)C(=O)O; ξIva = CCC(C)(N)C(=O)O; Aib = CC(C)(N)C(=O)O

Assays:
HACAT = test: qHTS assay to identify novel small-molecules to repurpose for Merkel cell carcinoma treatment (AID 1296009); conditions: MCC and control cell lines, CellTiter-Glo viability, 72 h; at 44.8 µM (top of the series) unless noted; note: nearly all actives have a fitted effect of over 60% in size
Summary of the method: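 Cells exposed to NPC (8-point) and MIPE (11-point) compound dilutions for 72 hr at 37 degree celsius; viability read by CellTiter-Glo luminescence, normalized to no-cell and DMSO in-plate controls.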

C33A = test: Primary qHTS to identify gynecologic anti-cancer compounds using libraries of approved drugs and bioactive compounds (AID 1345084); conditions: Gynecologic cancer cell panel viability, ATPlite luminescence, 48 h; series mostly up to 57.5 µM; note: % is set by controls: 0 for no effect and ±100 for the full control effect; nearly all actives have a fitted effect of over 55% in size
Summary of the method: (§1)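 48 h compound exposure at 37 C, 5% CO2; five-point qHTS. ATPlite luminescence readout of cell ATP.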

CASKI = test: as above; conditions: Gynecologic cancer cell panel viability, ATPlite luminescence, 48 h; series mostly up to 57.5 µM
Summary of the method: as §1

Es-2 = test: as above; conditions: Gynecologic cancer cell panel viability, ATPlite luminescence, 48 h; series mostly up to 57.5 µM
Summary of the method: as §1

HeLa = test: as above; conditions: Gynecologic cancer cell panel viability, ATPlite luminescence, 48 h; series mostly up to 57.5 µM
Summary of the method: as §1

Hek293T = test: as above; conditions: Gynecologic cancer cell panel viability, ATPlite luminescence, 48 h, control line for the selectivity index; series mostly up to 57.5 µM
Summary of the method: as §1

JEG-3 = test: as above; conditions: Gynecologic cancer cell panel viability, ATPlite luminescence, 48 h; series mostly up to 57.5 µM
Summary of the method: as §1

CAOV3 = test: as above; conditions: Gynecologic cancer cell panel viability, ATPlite luminescence, 48 h; series mostly up to 57.5 µM
Summary of the method: as §1

C[C@H](/C=C/[C@@]1(O)[C@H](C)CC(=O)CC1(C)C)O[C@@H]1O[C@H](CO[C@@H]2OC[C@@H](O)[C@H](O)[C@H]2O)[C@@H](O)[C@H](O)[C@H]1O
inactive: outcome (HACAT) inactive [at 17.4 µM] | Potency (C33A) | outcome (CASKI) | Potency (Es-2) | Potency (HeLa) | Potency (Hek293T) | Potency (JEG-3)

CO[C@H]1c2cc(C(C)C)c(O)c(O)c2[C@@]23CCCC(C)(C)C2[C@@H]1OC3=O (stereo not given in full)
inactive: outcome (HACAT) | Potency (C33A) | outcome (CASKI) | Potency (Es-2) | Potency (HeLa) | Potency (Hek293T) | Potency (JEG-3)

CC(=O)c1[nH]cc(CCC(=O)O)c1CC(=O)O
inactive: outcome (HACAT) | Potency (C33A) | Potency (CAOV3) | outcome (CASKI) | Potency (Es-2) | Potency (HeLa) | Potency (Hek293T) | Potency (JEG-3)

COc1ccc2c(c1)C=C1Cn3c-2c(C2CCCCC2)c2ccc(cc23)C(=O)NS(=O)(=O)N(C)CCOCCN(C)C1=O
inactive: outcome (HACAT) | Potency (C33A) | Potency (CAOV3) | outcome (CASKI) | Potency (HeLa) | Potency (Hek293T) | Potency (JEG-3)

C/C=C(\C)C(=O)OC1C2(O)CC3=C4CC(=O)OC(c5ccoc5)C4(C)CCC3C(C)(C2=O)C(C(OC(C)=O)C(=O)OC)C1(C)C (stereo not given)
inactive: outcome (HACAT) inactive [at 17.4 µM] | Potency (C33A) | Potency (CAOV3) | Potency (Es-2) | Potency (HeLa) | Potency (Hek293T) | Potency (JEG-3)

C=C(C)[C@H]1CC[C@]2(C(=O)O)CC[C@]3(C)C(CCC4[C@@]5(C)CCC(=O)C(C)(C)C5CC[C@]43C)C12 (stereo not given in full)
inactive: outcome (HACAT) inactive [at 17.4 µM] | Potency (C33A) | Potency (CAOV3) | outcome (CASKI) | Potency (Es-2) | Potency (HeLa) | Potency (Hek293T) | Potency (JEG-3)

C/C=C1\[C@H](O[C@@H]2O[C@H](CO)[C@@H](O)[C@H](O)[C@H]2O)OC=C(C(=O)OCCc2ccc(O)cc2)[C@H]1CC(=O)OCCc1ccc(O)cc1
inactive: outcome (HACAT) inactive [at 17.4 µM] | Potency (C33A) | Potency (CAOV3) | Potency (Es-2) | Potency (HeLa) | Potency (Hek293T)

CCCC(=O)Nc1cccc(NC(=O)c2ccccc2Br)c1
inactive: outcome (HACAT) | Potency (C33A) | Potency (CAOV3) | outcome (CASKI) | Potency (Es-2) | Potency (HeLa) | Potency (Hek293T) | Potency (JEG-3)

CCC(C)/C=C(C)/C=C/C1=CC2=C(Cl)C(=O)C(C)(OC(C)=O)C(=O)C2=CN1C(CCCN=C(N)N)C(=O)O (stereo not given)
inactive: outcome (HACAT) inactive [at 17.4 µM] | Potency (C33A) | Potency (CAOV3) | outcome (CASKI) | Potency (Es-2) | Potency (HeLa) | Potency (JEG-3)

Cc1cc(-c2nncc3c(C(C)(C)C)c(OCc4ncnn4C)nn23)no1
inactive: outcome (HACAT) | Potency (C33A) | outcome (CASKI) | Potency (Es-2) | Potency (HeLa) | Potency (Hek293T) | Potency (JEG-3)

CCCCCOc1ccc(-c2cc(-c3ccc(C(=O)N[C@H]4C[C@@H](O)[C@@H](O)NC(=O)C5[C@@H](O)[C@@H](C)CN5C(=O)C([C@H](O)CC(N)=O)NC(=O)C([C@H](O)[C@@H](O)c5ccc(O)c(OS(=O)(=O)O)c5)NC(=O)C5C[C@@H](O)CN5C(=O)C([C@@H](C)O)NC4=O)cc3)no2)cc1 (stereo partly drawn) (X2-[Orn(4R-OH,5R-OH)][ξThr(3R)][ξPro(4R-OH)][ξhTyr(3S-OH,4S-OH,3'-OSO3H)][ξGln(3R-OH)][X3]; lactam 1-C)
inactive: outcome (HACAT) inactive [at 17.4 µM] | Potency (C33A) | Potency (CAOV3) | Potency (Es-2) | Potency (HeLa) | Potency (Hek293T) | Potency (JEG-3)

O=C(OC[C@H]1O[C@H](O[C@]2(CO)O[C@H](CO)[C@@H](O)[C@@H]2O)[C@H](O)[C@@H](O)[C@@H]1O)c1ccc(O)cc1
inactive: outcome (HACAT) inactive [at 17.4 µM] | Potency (C33A) | outcome (CASKI) | Potency (Es-2) | Potency (HeLa) | Potency (Hek293T) | Potency (JEG-3)

CC(=O)O[C@H]1[C@H](O[C@H]2CC[C@]34C[C@]35CC[C@]3(C)[C@@H]([C@@]6(C)CC[C@@H](C(C)(C)O)O6)[C@@H](O)C[C@@]3(C)[C@@H]5C[C@H](O[C@@H]3O[C@H](CO)[C@@H](O)[C@H](O)[C@H]3O)[C@H]4C2(C)C)OC[C@@H](OC(C)=O)[C@@H]1O
inactive: outcome (HACAT) | Potency (C33A) | outcome (CASKI) | Potency (Es-2) | Potency (HeLa) | Potency (Hek293T) | Potency (JEG-3)

CC[C@@H](C)[C@H](NC(=O)C(C)(C)NC(=O)[C@H](CCC(N)=O)NC(=O)C(C)(CC)NC(=O)[C@H](Cc1c[nH]c2ccccc12)NC(C)=O)C(=O)N[C@H](C(=O)NC(C)(C)C(=O)N[C@@H](CC(C)C)C(=O)NC(C)(C)C(=O)N1CCC[C@H]1C(=O)N[C@@H](CCC(N)=O)C(=O)NC(C)(C)C(=O)N1CC(O)C[C@H]1C(=O)NC(C)(CC)C(=O)C1CC[C@@H](C(=O)N[C@@H](Cc2ccccc2)C(=O)NCC(=O)O)N1)C(C)O (stereo not given in full) (Ac-W[ξIva]Q[Aib][aIle][Thr(3ξ)][Aib]L[Aib]PQ[Aib][X8]-X9)
inactive: outcome (HACAT) inactive; activator [at 4.96 µM] | activity change, negative = cytotoxicity (C33A) -11% [at 6.55 µM] | activity change, negative = cytotoxicity (CAOV3) -26.3% [at 6.55 µM] | activity change, negative = cytotoxicity (Es-2) 1.15% [at 6.55 µM] | activity change, negative = cytotoxicity (HeLa) -27.1% [at 6.55 µM] | activity change, negative = cytotoxicity (Hek293T) -15.3% [at 6.55 µM]

O=C(NCCN1CCCC1)c1cc(-c2ccc(CN3CCOCC3)cc2)nc2ccc(F)cc12
inactive: outcome (HACAT) inactive [at 17.4 µM] | Potency (C33A) | Potency (CAOV3) | outcome (CASKI) | Potency (Es-2) | Potency (HeLa) | Potency (Hek293T) | Potency (JEG-3)

C=C1C(=O)O[C@@H]2/C=C(\C)CC/C=C(\C(=O)O[C@@H]3O[C@H](CO)[C@@H](O)[C@H](O)[C@H]3O)CC[C@@H]12
inactive: outcome (HACAT) inactive [at 17.4 µM] | Potency (C33A) | Potency (CAOV3) | Potency (Es-2) | Potency (HeLa) | Potency (JEG-3)

COc1cc(OC)cc(-c2ccc3c(-c4ccc(F)cc4)[nH]nc3n2)c1
inactive: outcome (HACAT) | Potency (C33A) | outcome (CASKI) | Potency (Es-2) | Potency (HeLa) | Potency (Hek293T) | Potency (JEG-3)
